Shown are actives, neighbours in structure and some others; about 13% of the full set was active somewhere.
Lassa entry inh = qHTS for Inhibitors of binding or entry into cells for Lassa Virus | Lassa virus pseudotype entry inhibition, cell reporter | Potency, µM (top dose mostly 37.9 µM), usual class: inhibitors | hit rate 1.2% among 300,000 | AID 540256, 2011; calls by dose curve; tested in HEK293 cells; further: nearly all actives have a fitted effect of over 50% in size
Marburg entry inh = qHTS for inhibitors of binding or entry into cells for Marburg Virus; Marburg virus pseudotyped entry inhibition, cell reporter; Potency, µM (top dose mostly 37.8 µM), usual class: inhibitors; hit rate 1.8% among 300,000; calls by dose curve; tested in HEK293 cells
HCV inhibitor = qHTS Assay for Inhibitors of Hepatitis C Virus (HCV); Huh7.5.1 HCVcc-Cre infection, luciferase reporter, 44 h; Potency, µM (doses to about 41.8 µM), most hits filed as inhibitors; hit rate 3.4% among 340,000; active means well fitted inhibition curve with a large enough effect; inconclusive means small, poorly fitted or top-dose-only effect, or another doubt; inactive means no such curve, though single readings can be large or run the other way
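Cells seeded at 1,000/well and cultured 4 h, then compounds added followed by HCVcc-Cre virus (~0.5 moi). After 44 h further culture, luciferase substrate was added, plates held 15 min at room temperature, and luminescence read for 15 sec.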
FMDV inh = High Throughput Screening for Foot and Mouth Disease Virus Antivirals; hit rate 1.2% among 410,000; Potency, µM (titrated, usually from 57.9 µM), most hits filed as inhibitors; FMDV antiviral cell-based qHTS; calls by dose curve; tested in HEK293T cells; further: read-out not given here; nearly all actives have a fitted effect of over 45% in size
Cycloheximide cs = Cycloheximide Counterscreen for Small Molecule Inhibitors of Shiga Toxin | cell reporter, cycloheximide protein synthesis inhibition counterscreen | max response, % | hit rate 12% among 300,000 | AID 2314, 2010; in the data active means max response mostly above about 13%, no sharp cut-off; inactive means mostly below about 14%; further: read at 38.3 µM for the half of the compounds with a filed dose
Shiga inhibitor = A qHTS for Small Molecule Inhibitors of Shiga Toxin | inhibition, % at 38.7 µM | hit rate 9.2% among 290,000 | Vero cells, Shiga toxin protein synthesis inhibition reporter; in the data active means inhibition mostly above about 28%, no sharp cut-off; inactive means mostly below about 43%
Numbers stand for hits; - = inactive; ? = inconclusive; . = not tested or not shown.

SMILES	Lassa entry inh	Marburg entry inh	HCV inhibitor	FMDV inh	Cycloheximide cs	Shiga inhibitor
COc1ccc(Nc2cc(C(=O)NCCCN(C)C3CCCCC3)c3ccccc3n2)c(OC)c1	?	?	.	-	.	.
CC(=O)C1CCC2C3CCC4=CC(=O)CCC4(C)C3CCC12C (stereo unspecified)	.	.	.	?	-	-
CN(CC(=O)Nc1ccc(Cl)cc1)C(=O)CCc1ccccc1	-	-	-	-	-	-
O=S(=O)(Nc1ccc2cn[nH]c2c1)c1ccc(Cl)cc1	.	.	-	-	-	-
Clc1ccc2[nH]c(-c3ccccc3)cc2c1	?	-	?	-	45.9	69.9
COc1cc(C(=O)NCC(=O)N/N=C/c2ccccn2)cc(OC)c1OC	-	-	-	-	-	-
Nc1ccc(C23CC4CC(CC(C4)C2)C3)cc1	-	-	-	-	-	-
O=C(CSc1ccc2nnc(CCNC(=O)c3ccccc3)n2n1)Nc1ccccc1F	.	.	?	-	-	-
CCCC(CCC)C(=O)Nc1ccc2c(c1)N(C(=O)CCN1CCN(C)CC1)c1ccccc1CC2	-	11µM	?	-	-	-
COc1ccc2nc(NC(=O)c3ccccc3[N+](=O)[O-])sc2c1	.	.	?	-	40	71
CCc1ccccc1NC(=O)Cn1cc(C(=O)c2ccc(Cl)cc2)c(=O)c2ccc(C)nc21	-	.	.	-	.	.
Nc1nc2ccccc2n1C(=O)CCc1ccccc1	-	?	?	-	46	95
CC(C)Nc1nnc(SCC(=O)Nc2ccc3c(c2)C(=O)c2ccccc2C3=O)s1	?	?	?	-	41	70
C/C=C/Cn1c(N2CCCCCC2)nc2c1c(=O)[nH]c(=O)n2C	-	-	-	?	-	-
CCN(CC)CC(=O)NN=C(c1ccccc1)c1ccccc1	-	?	-	-	-	-
Nc1nnc(CC(=O)N/N=C/c2ccc([N+](=O)[O-])cc2)s1	.	.	-	-	-	-
Cc1ccc(-c2nc3c4ccccc4ccn3c2Cc2cccc(Cl)c2)cc1	.	.	.	-	.	.
CN(C)C(=S)N=c1ssc(=S)n1Cc1ccccc1	?	?	?	-	.	.
COc1c(C(=O)Nc2ccc(Cc3ccncc3)cc2)ccc2ccccc12	?	?	?	?	20	96
N#CC1(Nc2ccc(Br)cc2)CCCC1	?	?	-	-	.	.
Cc1ccc(NC(=S)N/C(=N/S(=O)(=O)c2ccccc2)c2ccccc2)cc1	?	-	-	-	49	90
Cc1cccc(Cn2c(=O)n(CCCC(=O)NCc3ccco3)c(=O)c3ccccc32)c1	?	?	?	?	-	-
CCCCC(=O)Nc1ccc(C(=O)NNC(=O)CCc2ccccc2)cc1	-	-	-	.	-	-
c1ccc2nc3c(cc2c1)CCCCC3	.	.	-	-	30	44
CCOc1ccc(NC(=O)C(=S)NC2CCCCC2)cc1	-	?	-	-	22	-
SMILES	Lassa entry inh	Marburg entry inh	HCV inhibitor	FMDV inh	Cycloheximide cs	Shiga inhibitor
COc1cc(-c2cc(=O)c3ccccc3o2)ccc1O	.	.	-	-	37.2	61.3
CN(C)CCCN(C(=O)c1ccc(S(=O)(=O)N2CCc3ccccc32)cc1)c1nc2c(Cl)cccc2s1	?	?	-	-	-	-
Cc1ccc(-c2nnc(-c3ccncc3)n2-c2ccc(C)cc2)cc1	-	-	?	-	20	53
COc1ccccc1OCCCOc1ccc([N+](=O)[O-])cc1Cl	-	?	22µM	-	50	126
S=C(c1ccc(-c2ccc(Br)cc2)o1)N1CCOCC1	-	?	?	-	51	92
O=C(CC1Sc2ncnn2C1=O)Nc1ccc(Br)cc1 (stereo unspecified)	.	.	-	-	-	-
Cc1cccc(NC(=S)NNC(=O)c2csc(C)c2)c1	?	?	-	-	24	22
CS(=O)(=O)N1N=C(c2ccco2)CC1c1ccc(Cl)cc1 (stereo unspecified)	-	?	-	-	30.2	-
Cn1cccc1C(=O)N1CCC2(CCCN(C(=O)Nc3cccc(F)c3)C2)CC1	.	.	.	-	.	.
Cc1cccc(OCc2nc3ccccc3n2C)c1	.	.	-	-	37	29
CCCCc1cc(=O)oc2cc(OS(C)(=O)=O)ccc12	?	-	?	-	20.4	-
COc1cc(NC(=O)Cn2cnc3ccccc3c2=O)c(OC)cc1Cl	.	.	-	-	-	-
Cc1cc(C(=O)NNC(=S)NCC(C)C)cs1	-	-	-	-	-	-
Nc1ccccc1NC1=CC(=O)CC(c2ccco2)C1 (stereo unspecified)	-	-	-	-	47	72
O=C(NCC1CCN(S(=O)(=O)c2ccccc2)CC1)Nc1ccc(F)cc1	?	?	-	-	-	-
Fc1cccc2sc(N3CCCCC3)nc12	.	.	-	-	54	57
COc1ccc(Nc2c3c(nc4ccccc24)CCC3)c(OC)c1	?	?	?	-	-	-
COc1ccccc1NC(=O)COC(=O)c1ccccc1OCC(=O)Nc1ccc(SC(F)F)cc1	-	-	-	-	-	-
Cc1cc(C)c(S(=O)(=O)N2Cc3ccccc3-n3nncc3C2)c(C)c1	.	.	.	22µM	.	.
CCOC(=O)c1ccc(N2C(=O)c3n[nH]c(C)c3C2c2ccccc2OC)cc1 (stereo unspecified)	-	-	.	-	.	.
COc1ccccc1OCC(=O)N/N=C1\CCc2ccccc21	?	-	-	-	38	92
COc1ccc(-c2csc(NC(=O)CC(NC(C)=O)c3ccccc3)n2)cc1OC (stereo unspecified)	-	?	?	?	-	-
C[S@@](=O)CCCCN=C=S	.	.	.	.	57	-
CN(C)CC(CCC(CN(C)C)C(O)(c1ccccc1)c1ccccc1)C(O)(c1ccccc1)c1ccccc1 (stereo unspecified)	?	?	11µM	-	-	-
O=C(c1cc(F)ccc1F)C1CCCN(C(=O)CCc2cnccn2)C1 (stereo unspecified)	-	-	-	-	-	-
SMILES	Lassa entry inh	Marburg entry inh	HCV inhibitor	FMDV inh	Cycloheximide cs	Shiga inhibitor
Cc1ccccc1N=Nc1c(C)[nH]n(-c2ccccc2)c1=O	-	-	-	-	-	-
Cc1ccc(C(=O)Nc2nc(C)c(C)s2)o1	?	?	-	-	35	62
Cc1ccc(N/C=C2\C(=O)C3(C)CCC2C3(C)C)cc1C (stereo unspecified)	-	-	-	-	21	-
COc1ccc(-c2nc3c4ccccc4ccn3c2CC2CCCCC2)cc1OC	.	.	.	-	.	.
c1ccc(CCNc2nc(-c3ccncc3)nc3ccccc23)cc1	?	?	13µM	?	-	-
N=C1c2ccccc2CN1c1ccc(S(=O)(=O)N2CCCCC2)cc1	-	-	-	-	-	-
CCOc1ccc2nc(SCC3CC3(Cl)Cl)[nH]c2c1 (stereo unspecified)	?	?	?	-	55	114
O=c1c2ccccc2nnn1COc1ccc(Cl)cc1Br	?	-	-	-	29.4	-
S=C(NCCN1CCOCC1)N/N=C/c1cccs1	.	.	-	-	-	-
COCCN1Cc2cccc(C(=O)Nc3cccc(-c4nc5ccccc5[nH]4)c3)c2C1=O	?	?	?	-	48.0	-
COc1cccc(-c2cc(C(=O)N3CCOCC3)no2)c1	-	10µM	-	-	40	-

Bioassay records from PubChem BioAssay.
